Experimental data as given in the supplement of paper PMC11219838.
Unmarked numbers belong to inactive results.

System: Caenorhabditis elegans L1 (N2)
Assay: survival and reproduction score of C. elegans L1 (0: 0-10 living worms, 1: 11-20, 2: 21-50, 3: >50, 4: overgrown) (score 0-4); higher = more worms, less nematicidal, active = 1 or less; extreme values may be limits of the assay
Settings: 60 µM; 6 days; temperature: 20 °C
How it was run: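 In liquid NGM with E. coli HB101, approximately 20 synchronized C. elegans N2 L1s per 96-well well were exposed to compound at 60 µM final (0.6% v/v DMSO) for 6 days at 20 °C with shaking at 200 rpm in sealed plates. Survival and reproduction were judged under a dissection microscope as an ordinal rating of living worms per well. Ratings went from 0 (0–10 worms) to 4 (overgrown, starved) and were averaged over two biological replicates.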

SMILES	survival and reproduction score
CCOc1ccccc1-c1nc(-c2ccc(NC(=O)CCc3ccc(OC)cc3)cc2)no1	4
CCCc1nnc(CSc2nnc(-c3ccc(Cl)cc3)o2)o1	1 (active)
COc1cccc(-c2nnc(SCC(=O)Nc3cccc(C(F)(F)F)c3)o2)c1	4
COc1cccc(-c2nnc(SCC(=O)NC3CCCCC3)o2)c1	4
Cc1ccccc1-c1nnc(SCc2ccccc2)o1	3
Cc1cccc(-c2noc(-c3ccc(Cl)cc3)n2)c1	4
c1ccc(-c2nnc(SCc3cccnc3)o2)cc1	4
Fc1ccccc1-c1nc(-c2ccccc2)no1	0 (active)
CCOc1ccccc1-c1nnc(SCC(=O)NC(C)CC)o1 (centres undefined)	4
Cc1cccc(-c2noc(-c3ccc4c(c3)OCO4)n2)c1	4
Cn1c(SCc2nnc(-c3ccccc3)o2)nnc1-c1ccco1	4
Cc1ccccc1CSc1nnc(-c2ccccc2)o1	4
COc1ccc(-c2noc(COc3ccc(Br)cc3)n2)cc1	2
COc1ccc(-c2nnc(SCC(=O)Nc3c(F)cc(F)cc3Br)o2)cc1	4
Cc1ccc(-c2noc(-c3ccc(Cl)cc3)n2)cc1	4
Brc1ccc(-c2noc(-c3ccc4c(c3)OCO4)n2)cc1	4
COc1ccc(CSc2nnc(-c3ccc(Cl)cc3Cl)o2)cc1	0 (active)
O=C(Nc1ccc(-c2noc(-c3ccc(F)cc3)n2)cc1)c1ccc(Br)o1	1 (active)
COc1cccc(-c2noc(COc3cccc(C)c3C)n2)c1	2
C=C(C)COc1ccc(-c2nc(-c3cccnc3)no2)cc1	3
CCOc1nc(-c2ccc(C)cc2)ccc1-c1noc(-c2ccc(F)cc2)n1	2
Cc1cc(OCc2nc(-c3ccncc3)no2)cc(C)c1Br	4
O=C(CSc1nnc(-c2ccccc2Cl)o1)c1ccc2c(c1)CCCC2	4

SMILES	survival and reproduction score
O=C(CSc1nnc(-c2ccccc2Cl)o1)Nc1ccc(F)cc1	4
COc1ccc(-c2nnc(SCc3c(Cl)cccc3Cl)o2)cc1	4
Cc1ccc(-c2noc(-c3ccc(Br)o3)n2)s1	0 (active)
Cc1ccc(-c2noc(-c3cc(C)cc(C)c3)n2)cc1	4
Cc1cc(C)c(NC(=O)CSc2nnc(-c3ccc(Br)cc3)o2)c(C)c1	4
COc1ccc(Br)cc1-c1noc(-c2ccncc2)n1	4
O=C(CSc1nnc(-c2ccncc2)o1)Nc1ccccc1Cl	4
Clc1cccc(-c2nc(-c3cccnc3)no2)c1	2
COc1cccc(-c2noc(COc3ccc(Br)cc3)n2)c1	4
O=C(CSc1nnc(-c2cccc(Br)c2)o1)Nc1ccccn1	4
O=C(CSc1nnc(-c2ccccc2)o1)Nc1cccc(Cl)c1	4
Cc1ccccc1OCc1nc(-c2ccccc2)no1	4
COc1ccc(-c2noc(-c3ccccc3Br)n2)cc1	4
Clc1ccc(OCc2nc(-c3ccccc3)no2)c(Cl)c1	0 (active)
COc1ccccc1-c1nnc(SCC(=O)OCc2ccccc2)o1	4
Clc1ccc(OCc2nc(-c3ccc(Br)o3)no2)cc1	3.5
COc1cccc(-c2noc(-c3cc(C)ccc3C)n2)c1	4
O=C(CSc1nnc(-c2ccc(Cl)cc2)o1)Nc1nccs1	4
Cc1ccccc1OCc1nc(-c2ccc(Cl)cc2)no1	4
O=C(CSc1nnc(-c2ccc(Br)cc2)o1)NC1CCCC1	4
CCCCc1ccc(-c2nc(-c3cccnc3)no2)cc1	0 (active)
CCCCCSc1nnc(-c2ccc(Cl)cc2Cl)o1	2
Clc1cc(Br)ccc1OCc1nc(-c2cccnc2)no1	4

SMILES	survival and reproduction score
COc1ccc(-c2nnc(SCc3ccc(Cl)cc3Cl)o2)cc1	4
O=C(CSc1nnc(-c2ccc(Cl)cc2)o1)NCc1ccccc1	4
CCc1ccc(OCc2nc(-c3ccc(Cl)cc3)no2)cc1	4
Cc1cc(OCc2nc(-c3cccnc3)no2)c(C)cc1Br	4
CCOc1ccccc1-c1nnc(SCC(=O)Nc2ccccc2)o1	4
COc1ccc(-c2noc(-c3ccc(Cl)cc3Cl)n2)cc1	4
COc1cccc(-c2noc(COc3ccc(C)c(C)c3)n2)c1	4
Cc1cccc(-c2noc(-c3ccc(F)cc3)n2)c1	2
Fc1cccc(-c2nc(-c3ccccc3)no2)c1	0 (active)
COc1ccc(-c2nnc(SCC(=O)c3ccc(C)o3)o2)cc1	2
Fc1ccc(-c2nc(-c3cccc(C(F)(F)F)c3)no2)cc1	4
Cc1ccccc1-c1nnc(SCC(=O)Nc2cc(C(F)(F)F)ccc2N2CCOCC2)o1	4
Cc1ccc(-c2noc(-c3cccc(C)c3)n2)cc1	0 (active)
O=C(NCc1cccnc1)c1ccccc1-c1nc(-c2ccccc2Cl)no1	4
O=C(c1ccccc1-c1nc(-c2ccccc2)no1)N1CCCCC1	4
Cc1ccccc1CSc1nnc(-c2ccco2)n1C	2
CNC(=O)c1ccccc1-c1nc(-c2ccc(F)cc2)no1	4
CCc1nnc(NC(=O)CSc2nnc(-c3ccc(Cl)cc3Cl)o2)s1	4
Clc1ccc(-c2noc(-c3ccncc3)n2)cc1	3.5
Cc1ccc(OCc2nc(-c3cccnc3)no2)cc1C	4
O=C(CSc1nnc(-c2ccccc2)o1)Nc1ccccc1C(F)(F)F	4
Cc1cc(OCc2nc(-c3ccc(NC(=O)c4ccc5c(c4)OCO5)cc3)no2)ccc1Cl	4
CC(Oc1ccc(Br)cc1)c1nc(-c2ccncc2)no1 (centres undefined)	0 (active)

SMILES	survival and reproduction score
COc1nc(C)ccc1-c1noc(-c2ccc(F)cc2)n1	4
CCOc1ccccc1-c1nnc(SCC(=O)Nc2nccs2)o1	4
Cc1ccc(-c2noc(COc3ccc(Br)cc3)n2)cc1	4
O=C(CSc1nnc(-c2ccc(Cl)cc2Cl)o1)N1CCCCC1	4
COc1cccc(-c2noc(COc3ccc(C(C)C)cc3)n2)c1	4
O=C(NC1CCCCC1)c1ccccc1-c1nc(-c2ccc(F)cc2)no1	4
Cc1ccc(SCc2nc(-c3ccccc3)no2)cc1	4
CCOC(=O)c1c(NC(=O)CSc2nnc(-c3ccc(Cl)cc3)o2)sc(C)c1C	4
COc1ccc(-c2nnc(SCc3ccc(C#N)cc3)o2)cc1	4
Cc1ccc(-c2nnc(SCc3ccccc3Cl)o2)cc1	4
Ic1ccc(OCc2nc(-c3ccncc3)no2)cc1	4
COc1ccc(C(=O)CSc2nnc(-c3ccccc3)o2)cc1	4
Cc1ccc(-c2nc(-c3ccc(F)cc3)no2)cc1	0 (active)
Cc1ccc(-c2nnc(SCC(=O)NCCc3ccccc3)o2)cc1	4
CCCc1ccc(-c2nc(-c3cccnc3)no2)cc1	0 (active)
Cc1ccc(-c2nnc(SCC(=O)Nc3ccccc3)o2)cc1	4
O=C(c1ccccc1-c1nc(-c2ccccc2Cl)no1)N1CCCCC1	4
CCCOc1ccc(-c2ccc(-c3nc(-c4cccnc4)no3)cc2)cc1	4
COc1cccc(NC(=O)c2ccccc2-c2nc(-c3ccccc3Cl)no2)c1	4
Cc1cccc(-c2nc(-c3ccc(Br)cc3)no2)c1	0 (active)
Clc1ccc(-c2nnc(SCc3ccccc3)o2)cc1	4
Clc1ccc(-c2nc(C3CCCCC3)no2)cc1	4
CCCOc1ccc(-c2ccc(-c3nc(-c4ccccn4)no3)cc2)cc1	4

SMILES	survival and reproduction score
CCOc1nc(C)ccc1-c1noc(-c2ccccc2F)n1	4
c1ccc2c(-c3nc(-c4ccncc4)no3)cccc2c1	4
CC(=O)Nc1ccc(NC(=O)c2ccccc2-c2nc(-c3ccccc3Cl)no2)cc1	4
Cc1ccc(-c2noc(-c3ccccc3C)n2)cc1	0 (active)
O=C(CSc1nnc(-c2ccncc2)o1)Nc1ccc(Cl)cc1Cl	4
c1csc(-c2nnc(-c3cccs3)o2)c1	2
CN(C)C(=O)c1ccccc1-c1nc(-c2ccccc2Cl)no1	4
Fc1cccc(-c2nc(-c3cccnc3)no2)c1	0 (active)
CCN(CC)C(=O)CSc1nnc(-c2ccc(Cl)cc2Cl)o1	4
Cc1ccc(-c2nnc(SCC(=O)Nc3ccc(Br)c(C)c3C)o2)cc1	4
Cc1cccc(-c2noc(-c3ccc(C)cc3Cl)n2)c1	4
Cc1ccc(-c2nc(-c3ccncc3)no2)c(Cl)c1	2
O=C(CSc1nnc(-c2ccco2)o1)NC1CCCCC1	4
Cc1cc(C)c(C)c(OCc2nc(-c3cccnc3)no2)c1	4
Cc1cc(C)cc(OCc2nc(-c3ccccc3Cl)no2)c1	4
CCNC(=O)c1ccccc1-c1nc(-c2ccc(OC)cc2)no1	4
Cc1ccc(OC(C)c2nc(-c3ccc4c(c3)OCO4)no2)cc1C (centres undefined)	4
Fc1ccc(-c2noc(-c3ccc(F)cc3)n2)cc1	0 (active)
COc1ccc(C(=O)CSc2nnc(-c3cccc4ccccc34)o2)cc1	4
Cc1ccc(-c2noc(COc3ccc(Cl)cc3C)n2)cc1	2
O=C(Nc1cccnc1)c1ccccc1-c1nc(-c2ccc(Cl)cc2)no1	4
c1ccc(-c2nc(C3CCCCC3)no2)cc1	0 (active)
